Test results published in the supplement of paper PMC8269313.
Where a name gives a salt, the structure may show the parent alone.

System: 4T1
Assay: % inhibition of 4T1 cell number vs DMSO control; higher = stronger growth inhibition
Conditions: 1 µM, 3 days
Outline: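 4T1-H2B-GFP mouse breast cancer cells (3000 per well, 2% FBS medium) were seeded in 96-well imaging plates on plastic, denuded lung or mCAF1 fibroblast-derived matrix, Matrigel (15 μg/mL) or 0.2% gelatin; edge wells were left unused. After 16 h, kinase inhibitors were added at 1 μM final for 3 days. Plates were formalin-fixed, DAPI-stained and imaged on an INCell Analyzer 2200, and GFP-positive nuclei were counted. Percent inhibition of cell number was calculated relative to DMSO control.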

[1] = substrate: lung fibroblast-derived matrix
[2] = substrate: mCAF1 fibroblast-derived matrix

Row | Compound | % inhibition of 4T1 cell number (substrate: Matrigel) | % inhibition of 4T1 cell number (substrate: gelatin) | % inhibition of 4T1 cell number [1] | % inhibition of 4T1 cell number [2] | % inhibition of 4T1 cell number (substrate: plastic)
1 | COc1cc2ncnc(Nc3ccc(NC(=O)c4ccccc4)cc3)c2cc1OC [Aurora Kinase Inhibitor II] | 50.4% | 37.2% | -20.1% | -30.6% | 35.8%
2 | Brc1c(Br)c(Br)c2n[nH]nc2c1Br [Casein Kinase II Inhibitor I] | 49.8% | 40.2% | 1.56% | -30.6% | 39.4%
3 | O=c1c(O)c(-c2ccc(O)c(O)c2)oc2cc(O)c(O)c(O)c12 [Quercetagetin] | 28.5% | 52.6% | -6.29% | 36.1% | 48.4%
4 | CC[C@H](CO)Nc1nc(NCc2ccc(-c3ccccn3)cc2)c2ncn(C(C)C)c2n1 [CR8, (R)-Isomer] | 99.5% | 98.7% | -11.2% | 96% | 96.7%
5 | COc1ccc(CNc2nc(N(CCO)CCO)nc3c2ncn3C(C)C)cc1 [Cdk2 Inhibitor III] | -37% | 15.9% | 6.49% | 22% | -27.8%
6 | CC[C@@H](CO)Nc1nc(NCc2ccc(-c3ccccn3)cc2)c2ncn(C(C)C)c2n1 [CR8, (S)-Isomer] | 99.4% | 98.9% | 60.2% | 95.8% | 96.5%
7 | O=C(O)c1ccc2c3c1cccc3c(=O)n1c3ccccc3nc21 | 30.6% | 44.3% | -11.4% | 31.2% | 32.2%
8 | COc1ccc(Cl)cc1NC(=O)Nc1cc(C)nc2ccccc12 [IGF-1R Inhibitor II] | -4.34% | -99% | -3.14% | -1.23% | -44.3%
9 | O=c1cc(N2CCOCC2)oc2c(-c3ccccc3)cccc12 | -14.7% | -77.3% | 28.2% | 17.4% | -56.8%
10 | Cc1cc(Nc2nc(-c3ccccc3)nc3ccccc23)n[nH]1 [GSK-3 Inhibitor XIII] | -21.7% | -25.8% | -19% | 62.3% | -14.5%
11 | O=c1[nH][nH]c2nnc(-c3c(-c4ccccc4)nn4ccccc34)cc12 [ERK Inhibitor II, Negative control] | -40.3% | -11.4% | -10% | 3.24% | -83.1%
12 | c1ccc(-c2n[nH]c3c2oc2ccccc23)cc1 | -3.87% | -77.4% | -1.95% | -3.97% | -64.2%
13 | Cc1cc(C=C2C(=O)C=CC2=O)cc(C)c1O | 32.9% | 68.1% | 10.9% | -26.2% | 32.3%
14 | OCC(O)CCO/N=C1\C(c2c(O)[nH]c3ccccc23)=Nc2ccccc21 (stereo not given) [Indirubin Derivative E804] | -31.7% | 0.993% | -5.02% | 85.4% | 67.7%
15 | COc1ccc(CNC(=O)Nc2ncc([N+](=O)[O-])s2)cc1 [GSK-3b Inhibitor VIII] | -53.9% | 19.6% | 27.8% | 24.4% | -62.1%
16 | O=C(Nc1cccc(Nc2nccc(Nc3cccc(C(F)(F)F)c3)n2)c1)C1CC1 [Aurora Kinase Inhibitor III] | 54.8% | 74.5% | 97.8% | 15% | 63.6%
17 | O=C1Nc2ccc(Br)cc2/C1=C/c1cc2c([nH]1)CCCC2 [VEGF Receptor 2 Kinase Inhibitor II] | 16.3% | -22.2% | -11.9% | -141% | 8.31%
18 | N#Cc1c(NC(=O)c2cccc3ccccc23)sc2c1CCCC2 [JNK Inhibitor IX] | 92% | 92.5% | 2.5% | 90.8% | 86.4%
19 | N#CCCc1ccc2c(c1)-c1[nH]c3ccc([N+](=O)[O-])cc3c1CC(=O)N2 [Alsterpaullone, 2-Cyanoethyl] | 55.6% | 51.8% | -1.58% | 45.1% | 72.9%
20 | COc1cc(SC)ccc1C(=O)N1CCC(Cc2ccccc2)CC1 [p38 MAP Kinase Inhibitor VI, JX401] | -31.1% | 8.59% | -4.09% | 17% | -66.3%
21 | CCCCc1c(-c2ccc(OC)cc2)[nH]c2nccnc12 [Aloisine, RP106] | 39.6% | 41.7% | -14.4% | -9.32% | 46.9%
22 | Cc1ccc(S(=O)(=O)/C=C/C#N)cc1 | 18.5% | 38.2% | -8.23% | -0.662% | 5.77%
23 | Nc1[nH]nc2nnc(-c3c(-c4ccccc4)nn4ccccc34)cc12 | -37.8% | -5.47% | -14.3% | 1.41% | -58.3%
24 | O=[N+]([O-])c1ccc(-c2nc(-c3ccc(F)cc3)c(-c3ccncc3)[nH]2)cc1 | -4.18% | 12% | -11.4% | 26.1% | -60.5%
25 | c1ccc(-c2cnc(Nc3ccc(OCCN4CCCC4)cc3)s2)cc1 [Flt-3 Inhibitor III] | 95.2% | 88.5% | 5.06% | 65.3% | 72.6%
26 | O=C1c2ccccc2-c2nc3nnnn3nc21 [PDK1/Akt/Flt Dual Pathway Inhibitor] | 99% | 97.3% | -19.8% | 95.4% | 97%
27 | COc1ccc2nc3n[nH]c(C)c3c(NCCOCCO)c2c1 | 28.3% | 44.2% | 1.01% | -1.22% | 23.2%

Row | Compound | % inhibition of 4T1 cell number (substrate: Matrigel) | % inhibition of 4T1 cell number (substrate: gelatin) | % inhibition of 4T1 cell number [1] | % inhibition of 4T1 cell number [2] | % inhibition of 4T1 cell number (substrate: plastic)
28 | COc1cc(Nc2ncc3ccn(-c4cccc(CCC#N)c4)c3n2)cc(OC)c1OC [Keratinocyte Differentiation Inducer] | 91.6% | 89% | 93.7% | 97.6% | 94.4%
29 | Cn1c(O)c(-c2[nH]c3ccccc3c2N=O)c2ccc(Br)cc21 [GSK-3 Inhibitor IX, Control, MeBIO] | 3.95% | 2.35% | 16% | -1.76% | -22.7%
30 | COc1ccc(COc2ccc(Cc3cnc(N)nc3N)cc2OC)cc1 [cFMS Receptor Tyrosine Kinase Inhibitor] | -15.7% | -87.3% | 2.62% | 11.3% | -59.7%
31 | Cn1nc2c3c(cccc31)C(=O)c1ccccc1-2 [JNK Inhibitor, Negative Control] | -37.2% | -36.9% | 0.304% | 24.3% | -59.1%
32 | CCCCCCOC(=O)[C@]1(O)C[C@@H]2O[C@@]1(C)n1c3ccccc3c3c4c(c5c6ccccc6n2c5c31)C(=O)NC4 | -41.8% | -0.139% | -8.63% | 13.5% | -74.7%
33 | O=S(=O)(c1cccc2cnccc12)N1CCCNCC1 [HA 1077, Dihydrochloride] | 25.3% | 21.7% | -23.5% | 4.22% | 21.9%
34 | O=C1Cc2c([nH]c3ccc(Br)cc23)-c2ccccc2N1 [Kenpaullone] | -24.2% | -0.528% | 23.3% | 25.6% | -48.1%
35 | COc1cc(OC)c(C=C2C(=O)Nc3ccccc32)c(OC)c1 | 85.7% | 85.1% | 86.7% | 84.2% | 70.1%
36 | O=C1NC(=O)c2c1c1c3ccccc3[nH]c1n1cncc21 [Isogranulatimide] | -41.6% | -25.6% | -7.38% | 9.11% | -78.2%
37 | COc1cc2c(cc1OC)-c1[nH]nc(Nc3cccc(F)c3)c1C2 [PDGF Receptor Tyrosine Kinase Inhibitor IV] | 94.6% | 84.5% | -13.5% | 89.7% | 74.7%
38 | O=C1Cc2c([nH]c3ccc([N+](=O)[O-])cc23)-c2ccccc2N1 [Alsterpaullone] | 61.5% | 45.2% | -3.92% | -0.808% | 56.1%
39 | Cc1ncc2ccccc2c1C#N [4-Cyano-3-methylisoquinoline] | 48.6% | 52.6% | -13.2% | -46.1% | 56.8%
40 | COc1cc2ncc(-c3ccccc3)nc2cc1OC | 20.6% | 47% | -16.1% | 27.8% | 39.5%
41 | COc1cc2ncn(-c3cc(OCc4ccccc4S(C)(=O)=O)c(C#N)s3)c2cc1OC [IKK-3 Inhibitor IX] | -14.6% | -1.27% | 1.67% | 6.5% | -26.7%
42 | O=S(=O)(c1cccc2c(I)cccc12)N1CCCNCC1 [ML-7, Hydrochloride] | 23% | 24.2% | -1.62% | 33.6% | -7.72%
43 | CC[C@H](CO)Nc1nc(NCc2ccccc2)c2ncn(C(C)C)c2n1 [Roscovitine] | -1.22% | 53.1% | -2.74% | 3.56% | -18.8%
44 | COc1ccc(OC)c2c(=S)c3ccccc3[nH]c12 | -8.48% | -7.36% | -13.6% | 4.29% | -67%
45 | COc1ccc2c(c1)c1c3c(c4c5ccccc5n(C)c4c1n2CC(O)CN(C)C)C(=O)NC3=O (stereo not given) | -13% | -19% | -1% | 17.9% | -42.9%
46 | O=C(c1cc2cc(O)ccc2[nH]1)c1cc2cc(O)ccc2[nH]1 [Flt-3 Inhibitor II] | 13.9% | 26.6% | 23.8% | 22.7% | -36.1%
47 | NCCNc1ncc(C(N)=O)c(Nc2cccc(C(F)(F)F)c2)n1 [Syk Inhibitor II] | -0.528% | -84.2% | -1.24% | -23.5% | -12.4%
48 | NCCCn1cc(C2=C(c3c[nH]c4ccccc34)C(=O)NC2=O)c2ccccc21 [Bisindolylmaleimide III, Hydrochloride] | 50.6% | 46.1% | 12.7% | -60.9% | 37.2%
49 | O=C1NCCc2[nH]c(-c3ccnc(-c4cnc5ccccc5c4)c3)cc21 [MK-2 Inhibitor III] | -42.1% | -5.86% | -4.6% | 4.98% | -48.3%
50 | CCN(CC)C(=O)c1ccc(Nc2nc(OCC3CCCCC3)c3[nH]cnc3n2)cc1 [Cdk2 Inhibitor IV, NU6140] | -9.76% | -12.1% | -6.34% | 80.5% | 44.3%
51 | CCCC(=O)Oc1ccc2[nH]c(C(=O)c3cc4ccccc4[nH]3)cc2c1 [PDGF Receptor Tyrosine Kinase Inhibitor II] | -18.7% | -112% | -6.16% | 1.3% | -70.2%
52 | N#CC(C#N)=C(N)/C(C#N)=C/c1ccc(O)cc1 | -1.44% | 52.7% | -11.6% | 11.4% | 21.1%
53 | CCCCn1c2ccc(O)cc2c2c3c(c(-c4ccccc4Cl)cc21)C(=O)NC3=O [Wee1 Inhibitor II] | 52.6% | 63% | 15.6% | 4.43% | 57.9%
54 | CN(C)CCCn1cc(C2=C(c3c[nH]c4ccccc34)C(=O)NC2=O)c2ccccc21 [Bisindolylmaleimide I] | 46.6% | 41.5% | -13.3% | 13.1% | 57.2%
